In ChEMBL document CHEMBL1961873, “Compounds: GSK PKIS; Assays: Nanosyn kinase panel” (2012):

Assays:
[1] = molecular target: Serine/threonine-protein kinase pim-2 (Homo sapiens) (UniProt Q9P1W9); settings: at 1 µM;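 also: each value is a mean of the inhibition measurements against the kinase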
[2] = molecular target: Serine/threonine-protein kinase pim-3 (Homo sapiens) (UniProt Q86V86); settings: at 0.1 µM
[3] = molecular target: Serine/threonine-protein kinase pim-3 (Homo sapiens) (UniProt Q86V86); settings: at 1 µM
[4] = molecular target: T1, MAP kinase-activated protein kinase 5 (Homo sapiens) (UniProt Q8IW41); settings: at 0.1 µM
T1 sequence (whole entry): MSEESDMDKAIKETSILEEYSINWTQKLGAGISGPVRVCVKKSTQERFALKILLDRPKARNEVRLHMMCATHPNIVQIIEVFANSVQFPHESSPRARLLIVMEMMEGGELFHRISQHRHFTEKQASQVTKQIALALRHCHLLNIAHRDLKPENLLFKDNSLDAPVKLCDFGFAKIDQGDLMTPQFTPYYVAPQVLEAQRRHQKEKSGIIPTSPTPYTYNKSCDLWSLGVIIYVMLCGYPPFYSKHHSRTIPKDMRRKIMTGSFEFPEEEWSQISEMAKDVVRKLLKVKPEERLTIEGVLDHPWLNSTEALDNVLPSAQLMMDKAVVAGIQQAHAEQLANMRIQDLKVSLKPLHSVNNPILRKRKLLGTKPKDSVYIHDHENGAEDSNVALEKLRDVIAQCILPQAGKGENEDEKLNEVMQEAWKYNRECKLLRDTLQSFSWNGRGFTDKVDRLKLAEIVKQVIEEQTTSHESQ

[5] = molecular target: T1, MAP kinase-activated protein kinase 5 (Homo sapiens); settings: at 1 µM
[6] = molecular target: Serine/threonine-protein kinase SIK1 (Homo sapiens) (UniProt P57059); settings: at 0.1 µM
[7] = molecular target: Serine/threonine-protein kinase SIK1 (Homo sapiens) (UniProt P57059); settings: at 1 µM
[8] = molecular target: Serine/threonine-protein kinase SIK2 (Homo sapiens) (UniProt Q9H0K1); settings: at 0.1 µM
[9] = molecular target: Serine/threonine-protein kinase SIK2 (Homo sapiens) (UniProt Q9H0K1); settings: at 1 µM
[10] = molecular target: T2, Serine/threonine-protein kinase TBK1 (Homo sapiens) (UniProt Q9UHD2); settings: at 0.1 µM
T2 sequence (whole entry): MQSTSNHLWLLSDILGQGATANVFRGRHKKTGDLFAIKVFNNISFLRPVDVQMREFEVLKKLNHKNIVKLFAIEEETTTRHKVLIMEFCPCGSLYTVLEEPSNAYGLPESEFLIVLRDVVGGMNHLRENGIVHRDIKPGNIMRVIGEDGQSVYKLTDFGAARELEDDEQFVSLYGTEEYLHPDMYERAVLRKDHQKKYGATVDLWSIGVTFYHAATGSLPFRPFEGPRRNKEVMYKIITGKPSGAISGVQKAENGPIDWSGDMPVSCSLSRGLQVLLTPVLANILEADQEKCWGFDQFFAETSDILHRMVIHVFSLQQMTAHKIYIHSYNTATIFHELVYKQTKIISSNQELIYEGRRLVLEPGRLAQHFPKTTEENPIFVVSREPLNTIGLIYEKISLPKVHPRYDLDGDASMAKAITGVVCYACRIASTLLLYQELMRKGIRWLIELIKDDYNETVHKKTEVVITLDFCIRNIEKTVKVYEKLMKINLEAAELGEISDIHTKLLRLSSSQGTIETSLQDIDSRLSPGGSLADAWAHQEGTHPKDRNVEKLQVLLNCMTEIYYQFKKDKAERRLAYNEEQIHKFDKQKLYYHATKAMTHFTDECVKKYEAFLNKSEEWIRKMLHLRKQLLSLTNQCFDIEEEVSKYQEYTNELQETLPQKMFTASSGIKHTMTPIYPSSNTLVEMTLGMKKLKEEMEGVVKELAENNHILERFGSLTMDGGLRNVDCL

[11] = molecular target: T2, Serine/threonine-protein kinase TBK1 (Homo sapiens); settings: at 1 µM
[12] = molecular target: T3, Testis-specific serine/threonine-protein kinase 1 (Homo sapiens) (UniProt Q9BXA7); settings: at 0.1 µM
T3 sequence (whole entry): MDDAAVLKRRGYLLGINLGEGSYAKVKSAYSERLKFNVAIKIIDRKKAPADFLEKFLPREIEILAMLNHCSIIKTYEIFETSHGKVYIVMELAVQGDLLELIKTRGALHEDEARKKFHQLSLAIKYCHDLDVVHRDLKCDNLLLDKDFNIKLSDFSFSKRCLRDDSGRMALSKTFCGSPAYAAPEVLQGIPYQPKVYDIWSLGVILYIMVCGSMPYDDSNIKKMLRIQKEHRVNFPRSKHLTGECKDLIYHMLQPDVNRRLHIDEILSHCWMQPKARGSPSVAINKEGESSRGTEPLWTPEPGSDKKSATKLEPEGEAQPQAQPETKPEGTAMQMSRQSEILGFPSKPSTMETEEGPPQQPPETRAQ

[13] = molecular target: T3, Testis-specific serine/threonine-protein kinase 1 (Homo sapiens); settings: at 1 µM
[14] = molecular target: T4, Testis-specific serine/threonine-protein kinase 2 (Homo sapiens) (UniProt Q96PF2); settings: at 0.1 µM
T4 sequence (whole entry): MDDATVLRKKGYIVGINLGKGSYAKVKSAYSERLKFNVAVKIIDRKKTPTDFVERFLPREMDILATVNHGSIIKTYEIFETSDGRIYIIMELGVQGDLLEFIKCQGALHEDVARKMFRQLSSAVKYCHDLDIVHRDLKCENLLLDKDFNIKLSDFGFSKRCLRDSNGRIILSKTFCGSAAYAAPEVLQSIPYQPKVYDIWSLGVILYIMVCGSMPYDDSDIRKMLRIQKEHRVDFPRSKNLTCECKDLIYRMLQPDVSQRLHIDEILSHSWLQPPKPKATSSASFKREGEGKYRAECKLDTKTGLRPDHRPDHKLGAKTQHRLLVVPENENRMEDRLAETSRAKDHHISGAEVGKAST

[15] = molecular target: T4, Testis-specific serine/threonine-protein kinase 2 (Homo sapiens); settings: at 1 µM
[16] = molecular target: Casein kinase I isoform alpha (Homo sapiens) (UniProt P48729); settings: at 0.1 µM
[17] = molecular target: Casein kinase I isoform alpha (Homo sapiens) (UniProt P48729); settings: at 1 µM
[18] = molecular target: Casein kinase I isoform gamma-1 (Homo sapiens) (UniProt Q9HCP0); settings: at 0.1 µM
[19] = molecular target: Casein kinase I isoform gamma-1 (Homo sapiens) (UniProt Q9HCP0); settings: at 1 µM
[20] = molecular target: Casein kinase I isoform gamma-2 (Homo sapiens) (UniProt P78368); settings: at 0.1 µM;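 also: values are mean inhibition figures reported as part of the GSK PKIS dataset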
Sequence of Casein kinase I isoform gamma-2 (Homo sapiens) (P78368 whole entry, looked up, canonical isoform): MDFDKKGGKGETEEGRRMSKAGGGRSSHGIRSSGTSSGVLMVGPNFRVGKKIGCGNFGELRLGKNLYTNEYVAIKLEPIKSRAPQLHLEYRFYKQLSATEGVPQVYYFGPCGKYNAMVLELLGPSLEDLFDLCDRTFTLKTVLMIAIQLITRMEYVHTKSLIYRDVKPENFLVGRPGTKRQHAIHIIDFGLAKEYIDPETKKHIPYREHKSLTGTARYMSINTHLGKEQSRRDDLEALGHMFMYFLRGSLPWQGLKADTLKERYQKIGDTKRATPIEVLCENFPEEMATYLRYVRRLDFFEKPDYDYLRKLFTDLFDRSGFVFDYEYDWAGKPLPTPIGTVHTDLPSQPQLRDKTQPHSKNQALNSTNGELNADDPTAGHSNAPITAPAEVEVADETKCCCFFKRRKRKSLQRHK

Sequence of Serine/threonine-protein kinase SIK2 (Homo sapiens) (Q9H0K1 whole entry, looked up): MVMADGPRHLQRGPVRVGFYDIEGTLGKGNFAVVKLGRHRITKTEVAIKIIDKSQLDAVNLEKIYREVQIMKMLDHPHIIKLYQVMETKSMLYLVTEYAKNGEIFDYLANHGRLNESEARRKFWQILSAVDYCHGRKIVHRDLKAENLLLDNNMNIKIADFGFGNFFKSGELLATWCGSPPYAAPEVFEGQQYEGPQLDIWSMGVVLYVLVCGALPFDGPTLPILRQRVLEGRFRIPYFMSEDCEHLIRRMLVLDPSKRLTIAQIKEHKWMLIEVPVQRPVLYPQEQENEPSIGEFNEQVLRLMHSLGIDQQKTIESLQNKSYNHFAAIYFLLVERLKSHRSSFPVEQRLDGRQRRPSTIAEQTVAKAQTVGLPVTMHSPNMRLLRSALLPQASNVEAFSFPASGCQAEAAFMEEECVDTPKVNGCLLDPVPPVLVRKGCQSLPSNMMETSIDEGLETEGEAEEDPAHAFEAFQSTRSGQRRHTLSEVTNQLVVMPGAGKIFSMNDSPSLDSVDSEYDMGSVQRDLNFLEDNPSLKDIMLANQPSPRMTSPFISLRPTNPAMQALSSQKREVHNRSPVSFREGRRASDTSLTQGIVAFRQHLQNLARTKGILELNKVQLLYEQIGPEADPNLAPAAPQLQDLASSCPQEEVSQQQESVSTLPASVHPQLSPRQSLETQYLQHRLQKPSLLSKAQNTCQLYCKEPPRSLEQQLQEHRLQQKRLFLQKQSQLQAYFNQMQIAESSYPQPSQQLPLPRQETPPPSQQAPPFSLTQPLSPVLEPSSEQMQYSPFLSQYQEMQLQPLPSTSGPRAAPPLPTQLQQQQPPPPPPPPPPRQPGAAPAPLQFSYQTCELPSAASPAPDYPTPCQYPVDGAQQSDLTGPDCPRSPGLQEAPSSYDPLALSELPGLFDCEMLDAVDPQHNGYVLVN
Sequence of Serine/threonine-protein kinase pim-2 (Homo sapiens) (Q9P1W9 whole entry, looked up): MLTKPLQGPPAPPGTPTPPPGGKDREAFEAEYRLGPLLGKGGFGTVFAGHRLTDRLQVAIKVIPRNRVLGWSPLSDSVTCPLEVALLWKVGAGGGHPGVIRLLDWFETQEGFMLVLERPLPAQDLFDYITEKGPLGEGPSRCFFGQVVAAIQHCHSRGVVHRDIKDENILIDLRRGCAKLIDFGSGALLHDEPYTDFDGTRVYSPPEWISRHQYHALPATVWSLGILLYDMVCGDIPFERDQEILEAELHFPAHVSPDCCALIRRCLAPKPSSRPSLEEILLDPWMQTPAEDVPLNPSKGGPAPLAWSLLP
Sequence of Casein kinase I isoform gamma-1 (Homo sapiens) (Q9HCP0 whole entry, looked up, canonical isoform): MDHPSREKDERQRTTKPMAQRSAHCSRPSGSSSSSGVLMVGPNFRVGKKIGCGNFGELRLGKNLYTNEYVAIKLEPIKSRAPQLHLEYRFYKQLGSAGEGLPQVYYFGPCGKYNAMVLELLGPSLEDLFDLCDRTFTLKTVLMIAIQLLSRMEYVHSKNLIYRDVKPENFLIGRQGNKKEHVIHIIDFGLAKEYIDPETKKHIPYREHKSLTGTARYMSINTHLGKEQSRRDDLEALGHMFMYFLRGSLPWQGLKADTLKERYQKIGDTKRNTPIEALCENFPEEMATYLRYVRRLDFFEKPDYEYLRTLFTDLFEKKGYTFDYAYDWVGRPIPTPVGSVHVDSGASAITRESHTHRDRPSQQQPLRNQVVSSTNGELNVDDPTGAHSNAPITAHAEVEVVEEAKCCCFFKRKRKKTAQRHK
Sequence of Casein kinase I isoform alpha (Homo sapiens) (P48729 2-337 limits assumed): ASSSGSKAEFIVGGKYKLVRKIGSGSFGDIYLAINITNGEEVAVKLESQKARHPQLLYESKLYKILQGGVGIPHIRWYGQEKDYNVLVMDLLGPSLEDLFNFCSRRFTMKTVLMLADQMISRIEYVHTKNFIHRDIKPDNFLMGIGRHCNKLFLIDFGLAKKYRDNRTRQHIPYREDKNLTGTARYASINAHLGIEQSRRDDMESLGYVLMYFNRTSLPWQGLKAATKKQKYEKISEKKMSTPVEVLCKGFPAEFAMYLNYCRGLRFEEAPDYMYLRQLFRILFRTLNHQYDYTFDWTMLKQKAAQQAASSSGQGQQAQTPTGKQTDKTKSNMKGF
Sequence of Serine/threonine-protein kinase SIK1 (Homo sapiens) (P57059 whole entry): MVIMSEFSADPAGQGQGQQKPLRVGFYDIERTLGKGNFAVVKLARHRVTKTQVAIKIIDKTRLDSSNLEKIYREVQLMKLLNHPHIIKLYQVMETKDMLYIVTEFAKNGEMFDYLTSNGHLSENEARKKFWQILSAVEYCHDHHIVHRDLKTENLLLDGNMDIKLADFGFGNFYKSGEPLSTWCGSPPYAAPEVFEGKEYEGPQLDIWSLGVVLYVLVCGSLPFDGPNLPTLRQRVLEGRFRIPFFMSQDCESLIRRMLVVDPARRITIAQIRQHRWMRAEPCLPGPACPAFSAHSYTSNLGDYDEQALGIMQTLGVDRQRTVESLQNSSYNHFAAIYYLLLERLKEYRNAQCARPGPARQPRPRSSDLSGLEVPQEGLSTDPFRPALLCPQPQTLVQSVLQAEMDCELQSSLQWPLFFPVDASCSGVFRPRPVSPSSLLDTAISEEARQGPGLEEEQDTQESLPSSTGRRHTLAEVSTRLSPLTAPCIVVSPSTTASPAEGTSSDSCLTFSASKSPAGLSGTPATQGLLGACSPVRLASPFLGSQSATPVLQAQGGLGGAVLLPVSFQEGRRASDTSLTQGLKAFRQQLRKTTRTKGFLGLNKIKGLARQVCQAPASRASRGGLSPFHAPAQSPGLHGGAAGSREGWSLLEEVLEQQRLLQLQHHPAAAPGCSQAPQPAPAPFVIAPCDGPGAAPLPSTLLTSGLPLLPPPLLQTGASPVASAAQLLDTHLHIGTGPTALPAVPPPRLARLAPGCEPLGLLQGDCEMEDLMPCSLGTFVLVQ

Row | Structure (SMILES) | inhibition [1] | inhibition [2] | inhibition [3] | inhibition [4] | inhibition [5] | inhibition [6] | inhibition [7] | inhibition [8] | inhibition [9] | inhibition [10] | inhibition [11] | inhibition [12] | inhibition [13] | inhibition [14] | inhibition [15] | inhibition [16] | inhibition [17] | inhibition [18] | inhibition [19] | inhibition [20]
1 | FC(F)(F)CNc1nccc(-c2cnn3ncccc23)n1 | 1.1% | -0.3% | 1.93% | 1.14% | 0.15% | 2.46% | 1.86% | -0.9% | 0.27% | 1.42% | 0.21% | 3.33% | 2.64% | -0.54% | -0.28% | 3.2% | 23.5% | 2.54% | 6.11% | 3.35%
2 | OCCCNc1nccc(-c2c(-c3ccc(F)cc3)nn3cc(C(F)(F)F)ccc23)n1 | -0.96% | -0.81% | -0.18% | -0.21% | -1.07% | 5.25% | 6.5% | 7.07% | 16.9% | 2.49% | 5.25% | 1.75% | -0.99% | 1.56% | -2.79% | 8.54% | 28.7% | 1.82% | 4.37% | 0.31%
3 | CN1CCC(n2cnc(-c3ccc(F)cc3)c2-c2ccnc(NCCO)n2)CC1 | 2.65% | 1.55% | 5.22% | 1.7% | 4.06% | 2.04% | 6.87% | 4.44% | 16.6% | -0.04% | 7.57% | 4.44% | 6.56% | 3.07% | 4.33% | 37% | 73.4% | 4.15% | 8.74% | 2.94%
4 | CCn1c(-c2nonc2N)nc2cncc(C(=O)NCCNC)c21 | 18.8% | 26.3% | 69.3% | 1.39% | 1.58% | 3.17% | 9.07% | 2.51% | 6.02% | 4.08% | 9.32% | 7.08% | 32.1% | 2.36% | 1.74% | 4.37% | 4.77% | 4.39% | 5.89% | 3.81%
5 | c1ccc(-c2n[nH]cc2-c2ccnc(-c3ccc(OCCn4ccnc4)cc3)c2)nc1 | 0.26% | 0.51% | 0.09% | 0.48% | 1.25% | 1.64% | 6.26% | 0.8% | 10% | 0.6% | 0.29% | 1.73% | 2.8% | 2.08% | 1.93% | 3.33% | 18.1% | 0.69% | 3.14% | 0.83%
6 | CCS(=O)(=O)c1ccc(OC)c(Nc2ncc(-c3cccc(F)c3)o2)c1 | 0.08% | 0.31% | 3.65% | 2.11% | 2.01% | 7.36% | 29.4% | 8.6% | 36.7% | 5.98% | 11.5% | 6.42% | 5.86% | 3.41% | 3.46% | 5.47% | 7.11% | 4.64% | 5.04% | 3.91%
7 | O=C(Nc1n[nH]c2nnc(-c3cccnc3)cc12)C1CC1 | 28.7% | 26.8% | 69.7% | 0.13% | -0.19% | 1.74% | 5.12% | 1.86% | -1.67% | 0.25% | 1.3% | 0.18% | 1.92% | -0.11% | 0.95% | -0.76% | -2.19% | -0.63% | 0.33% | -0.76%
8 | CCCNc1cccc(-n2ncc3c(N/N=C/c4ccncc4)ncnc32)c1 | 0.32% | 3.58% | 4.06% | 0.95% | 1.6% | 3.14% | 9.54% | -0.68% | 21.1% | 2.22% | 20.2% | 1.42% | 6.17% | 0.21% | 3.17% | 0.14% | 1.89% | 0.84% | 1.57% | 1.79%
9 | CS(=O)(=O)Nc1ccc(-c2cc(-c3ccccc3)cc(C(N)=O)c2N)cc1 | 0.82% | 0.62% | 1.22% | 0.73% | 3.19% | 1.69% | 7.99% | -1.02% | 3.58% | 1.82% | 2.08% | 2.3% | 2.85% | 0.46% | 1.61% | 0.02% | 2.47% | 0.73% | 0.84% | 0.2%
10 | COc1cc2c(cc1Nc1nc(Nc3cccc(F)c3C(N)=O)c3cc[nH]c3n1)N(C(=O)CN1CCN(C(C)C)CC1)CC2 | 0.2% | 0.01% | 1.84% | 0.57% | 1.03% | 5.86% | 8.52% | 3.09% | 0.18% | 2.33% | 3.05% | 5.1% | 31.9% | 2.49% | 12.4% | 1.84% | 11.4% | 2.53% | 5.76% | 2.46%
11 | CN(c1ccc(NC(=O)NCCN2CCOCC2)cc1)c1ccnc(Nc2ccc(CS(C)(=O)=O)cc2)n1 | 0.65% | 0.45% | 2% | 1.83% | 3.14% | 2.8% | 17.4% | 9.27% | 11.2% | 1.55% | 4.49% | 4.48% | 5.87% | 4.78% | 3.15% | 1.71% | 2.52% | 2.63% | 3.24% | 3.34%
12 | NC(=O)c1ccc2c(-c3ccnc(NCCCO)n3)c(-c3ccc(F)cc3)nn2c1 | 1.11% | -0.5% | -0.27% | 1.47% | 1.16% | 3.64% | 16% | 9.22% | 40.4% | 4.13% | 4.69% | 3.95% | 3.68% | 2.67% | 2.23% | 25.3% | 67.6% | 7.1% | 19.8% | 5.87%
13 | COc1ccc(-c2nn3ncccc3c2-c2ccnc(Nc3ccc(F)c(F)c3)n2)cc1 | 4.2% | 4.52% | 6.05% | 1.6% | 4.42% | 1.5% | 8.64% | 8.32% | 7.08% | -2.71% | 5.55% | 4.21% | 5.79% | 2.03% | 5.03% | 4.64% | 6.66% | 4.01% | 4.36% | 3.31%
